Assay results from PubChem BioAssay (NCATS).
Results filed as inconclusive are left out. Activity calls are given as the source filed them. Calls come from the whole dose curve; as a rule, active = well fitted inhibition curve with a large enough effect; inconclusive = small, poorly fitted or top-dose-only effect; inactive = flat fitted curve, though single readings scatter.

Assay: qHTS to identify inhibitors of the type 1 interferon - major histocompatibility complex class I in skeletal muscle: primary screen against the NCATS Pharmaceutical Collection (AID 1347407)
Details: human skeletal muscle cells, IFN-b-induced MHC-I HiBiT luminescence, 24 h; series mostly up to 45.9 µM; activity change, negative = inhibition: at the top concentration
Summary of the method: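 Immortalized human myoblasts (C25cl48) with HiBiT knocked into endogenous HLA-B*08:01 were stimulated with 4 ng/ml IFN-beta and treated with compounds (8-point, 1:5, top 46 uM final) for 24 h at 37 C; HiBiT lytic luminescence read.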
% is set by controls: 0 for no effect and ±100 for the full control effect; potency is the fitted concentration of half-maximal effect.

Row | SMILES | activity change, negative = inhibition | Potency
1 | O=C1c2ccccc2C(=O)c2ccccc21 | 4.37% [at 19 µM] (inactive) | –
2 | NC1=NC(=O)C(c2ccccc2)O1 (centres undefined) | 6.55% (inactive) | –
3 | CN1CCC(O)(c2ccc(F)cc2)C(C(=O)c2ccc(F)cc2)C1 (centres undefined) | -5.46% (inactive) | –
4 | CCC1(CC)C(=O)C=CNC1=O | 0.651% (inactive) | –
5 | C[N+]1(CCF)[C@@H]2CC[C@H]1CC(OC(=O)C(O)(c1ccccc1)c1ccccc1)C2 (some centres undefined) | 12.4% (inactive) | –
6 | CN1C(=O)NC(=O)C(C)(C2=CCCCC2)C1=O (centres undefined) | -17.6% (inactive) | –
7 | CCC1(c2ccccc2)C(=O)N(COC)C(=O)N(COC)C1=O | 10.6% (inactive) | –
8 | CC1(C)C(C=C(Cl)Cl)C1C(=O)OC(C#N)c1cccc(Oc2ccccc2)c1 (centres undefined) | -2.96% (inactive) | –
9 | Nc1ccc([As](=O)(O)O)cc1 | -1.97% (inactive) | –
10 | CCN[C@H](C)Cc1cccc(C(F)(F)F)c1 | 1.29% [at 92.2 µM] (inactive) | –
11 | C[C@H]1[C@@H]2Cc3ccc(O)cc3[C@@]1(C)CCN2C | -10.5% [at 230 µM] (inactive) | –
12 | CCC(C)C(C)(COC(N)=O)COC(N)=O (centres undefined) | 7.89% (inactive) | –
13 | CCCOC(=O)c1cncn1C(C)c1ccccc1 (centres undefined) | 6.94% (inactive) | –
14 | O=c1[nH]c2ccccc2n1C1CCNCC1 | 1.23% (inactive) | –
15 | C=CCC1([C@H](C)CCC)C(=O)NC(=O)NC1=O | -2.08% [at 92.2 µM] (inactive) | –
16 | NC(=O)CS(=O)C(c1ccccc1)c1ccccc1 (centres undefined) | -16.3% (inactive) | –
17 | Clc1cccc(SC2CCNCC2)n1 | 26.6% (inactive) | –
18 | C#C[C@]1(O)CC[C@H]2[C@@H]3CCC4=CC(=O)CC[C@]4(C)[C@H]3CC[C@@]21C | 4.23% (inactive) | –
19 | CC(=O)C1CCOC1=O (centres undefined) | -19.1% (inactive) | –
20 | C[C@]12Cc3cn[nH]c3C[C@@H]1CC[C@@H]1[C@@H]2CC[C@@]2(C)[C@H]1CC[C@]2(C)O | 2.42% (inactive) | –

Row | SMILES | activity change, negative = inhibition | Potency
21 | Nc1ccccc1 | 19.6% (inactive) | –
22 | C[C@]12CCC(=O)C=C1CC[C@@H]1[C@H]3CC[C@](C)(O)[C@@]3(C)CC[C@@H]12 | -16.7% [at 92.2 µM] (inactive) | –
23 | CCC(C)(C)c1ccc(O)cc1 | -0.681% (inactive) | –
24 | COc1cc(OC)c(OC)cc1C=O | -8.32% [at 92.2 µM] (inactive) | –
25 | Clc1ccc(C(c2ccc(Cl)cc2)C(Cl)(Cl)Cl)cc1 | -7.62% (inactive) | –
26 | O=C(N/N=C/c1ccc([N+](=O)[O-])o1)c1cc([N+](=O)[O-])cc([N+](=O)[O-])c1O | -6.62% (inactive) | –
27 | O=C(O)c1ccc(=O)[nH]c1 | 4.79% (inactive) | –
28 | O=C(O)CCCc1ccc(N(CCCl)CCCl)cc1 | 3.34% (inactive) | –
29 | CCN[C@@H](C)Cc1cccc(C(F)(F)F)c1 | -0.435% (inactive) | –
30 | CC[N+]1(CC)CCC(OC(=O)C(O)(c2ccccc2)c2ccccc2)C1 (centres undefined) | -5.79% (inactive) | –
31 | COc1cccc2c1C(=O)c1c(O)c3c(c(O)c1C2=O)C[C@@](O)(C(=O)CO)CC3OC1CC(N2CCOC(OC)C2)C(O)C(C)O1 (some centres undefined) | – | 2970 nM (active)
32 | COc1cc(CCN)cc(OC)c1OC | -6.98% [at 92.2 µM] (inactive) | –
33 | Clc1ccccc1N1CCNCC1 | 7.84% (inactive) | –
34 | CCN(CC)CCc1c[nH]c2ccccc12 | -1.64% [at 154 µM] (inactive) | –
35 | CCCCCCC(=O)CCCCCC/C=C/C[C@@H](O)[C@H](O)[C@@](N)(CO)C(=O)O | 0.612% [at 19 µM] (inactive) | –
36 | CN(C)CCc1c[nH]c2cccc(OP(=O)(O)O)c12 | 8.37% [at 92.2 µM] (inactive) | –
37 | CN1CC[C@]23c4c5ccc(O)c4O[C@H]2[C@@H](O)CC[C@H]3[C@H]1C5 | 0.713% [at 92.2 µM] (inactive) | –
38 | NC(=O)c1cc([N+](=O)[O-])cc([N+](=O)[O-])c1 | -12.5% (inactive) | –
39 | C[C@]12CC[C@H]3[C@@H](CCC4=CC(=O)CC[C@@H]43)[C@@H]1CC[C@@H]2OC(=O)CCC1CCCCC1 | -3.84% (inactive) | –
